Measured values reported in the supplement of paper PMC12632987.
The full ranking holds about 4,500 sequences; the median of “median log2 fold change of GCK-ALFA target abundance (FLAG IP / Myc IP barcode read proportion)” is about 0.078, and the lowest 2% start at about -0.6. Only a selection was taken, and the lowest values are over-represented in it overall.

B1: GBRAP_184_5076 (protein)
chain: AVLEETLRVEDLEEARARLAALRERVADFRGTLVVLVEMPEFERETARAVLEGLAAMKAAGYVTDVTVGFDAPLTEEQVDFVVDTADALGVKVTLALPEE
B2: GBRAP_35_5513 (protein)
chain: SSIDTETEMLVSTLEDATLAVEDLDPETLKKIVESLAELAREFILQNKNDLEALKRVKEELEKLAEALRKRGLDDPLIKEALEKVEEVIKLAEEEIKKIE
B3: GBRAP_160_4713 (protein)
chain: SETAEERKKYVDEEFERAKKLIEGETIEQRAIIVEGTVGEIIMEFVEDEKATDELIDEVIEIGDELVKTILENPNLTLEEIKELIDEAREKMKEAIDKHL
B4: GBRAP_78_6743 (protein)
chain: KAEEVIDETIETLNEALKALSSKPIEEVGDAMLHLLDASEALIEAEEEGFPLEYIEEAARHLAAAIAEIEAKGIELPAEIMAALKASLEALKALAAEKKA
B5: GBRAP_128_3161 (protein)
chain: AVEEAKKKTKELMEKIKNSSLEEVEKLAKELVEMMKTASDEEVEAMAEVILEELPKLSAEKLEILADVLEEKMPELSPFGQNQAADVLVEALNEAEELEE
B6: GBRAP_78_6611 (protein)
chain: ETKEKILKLLEEAEELAREVRKLAPEVAEQAAELEVLLGTAIYMVDTGSESKEEILETLEEAEKAAKELKKLVEGLAEEVQKLVKEALEKIKEAIKLLKE
B7: GBRAP_160_4329 (protein)
chain: SEEFEKLIEFIDEEFEETKELIKGLSLEQVKVLIEGTFGEIIMEMSENESISDELVDFVVAERDALLATLDANPDLSEEEIKALIDEARERIKEALKKEA
B8: GBRAP_125_3108 (protein)
chain: SEEEILEALKRLAKALGFSEEEAEEAAELARKFSVKQTLYALFLAEGEEELADLVEKLTEEQAKRALLKLAKWLEENPNATKEEVLEQAKKILEEELAKQ
B9: GBRAP_125_3105 (protein)
chain: MEEEILEALKLLAKALGFDDEDAEEAARLAREFSVKMTLYALLKAEGEEELADLVEKLTEEQAKKVLLKVAEWLKKNPNATKEEVLKKLKEVILEELEKA
B10: GBRAP_9_7175 (protein)
chain: LKEAAKKAIEGLKEAKEFALEVVPEEKKEEINAAFDELIETVKKMQADDSVTKEEFRETLEKGFDKIIELAKKNLDPEIAAIVETELLTIKAEVDELLDE
B11: GBRAP_160_3978 (protein)
chain: SEEIEKLKKEIKELAEEAKELIEGESYEERLTIVRVMFGEILMLLMSNENVSDETEEEVAKVGDETIAYLEANPDLTEEEIKELIKEAEKKIFEILEKNE
B12: GBRAP_160_4224 (protein)
chain: METVEKLVKIFRENFEEALELIEGESLEEQKVILDVAAGEVILEAEEIEEATEEMVEIVDKKAEEAREELLEAREASKEEKRKLIEEHAEKLRKELEKVA
B13: GBRAP_74_6499 (protein)
chain: SAATEAAAEEFAALLRAGASYEELMAHLAKMNVEALNAAVIKATEVARANADELTEEQIDALAELADRVFAESEDPEAIKAAGELVKILYERELRLEAER
B14: GBRAP_74_6501 (protein)
chain: AAADEAAAEEFAELLRRGASYEELMAHIAEMNVAALDLAVIKATEEARENAEKLTEEQIDALAELADRVFAESENPEAIAAAGELVKILYETEERRRAEE
B15: GBRAP_26_5460 (protein)
chain: MEEAERAAEAEVRAIAARLPDPRVAAAVVAEFSTELLEAEEAIENGEDPKEAFRKAREEFLAEARELMEEAGLSPEEIAAFEAELSAVFDKLEAEVLAEL
B16: GBRAP_52_6294 (protein)
chain: SMEEVEKKAKEIVELVKEGKLEEAIELAKKFVEENSLEEALELGKLLIEKIEELTPEEAELMLEVIEALAEEIEKEFGAEEEADILEAEAAAAAYKVLQK
B17: GBRAP_160_4717 (protein)
chain: SETAEKLKEYVDEEFDEAEELMKGESIEQRAIILEGTVGEIIMELFENPDASDELIDEVLKIGDEAVATLKANPDLSDEEIEELLDEARDKMKEAIDKHL
B18: GBRAP_137_3636 (protein)
chain: PNVTITTKTEDDLVEINIEFDDPELAEEVAELIEDVAHKHGALALSIEINEDGTLDATIWVPKEKAQALLDALIKALKEKFNATVTVIDEDTGEVKTIKA
B19: GBRAP_137_3623 (protein)
chain: KKVKITFYEEDGVAIAEITADTSVDKEKVLEIVEEVAEKHGVKLVVALTEPDEPAVFYLVGTPEQVIAAVKELIKRLKEELGIEVELSSEGAEELVEEVK
B20: GBRAP_137_3622 (protein)
chain: KKVTITFYEEDGVAIAEITADTSVDKEKVLALVEEVAEEHGVQLVEALVEPDEPLVLYLVGTPEQVIAAVKDLIERLKSELGIEVVLESEGAEELVEEVK

Target: GABARAP, O95166
Sequence (O95166 whole entry, the tested form may be a part): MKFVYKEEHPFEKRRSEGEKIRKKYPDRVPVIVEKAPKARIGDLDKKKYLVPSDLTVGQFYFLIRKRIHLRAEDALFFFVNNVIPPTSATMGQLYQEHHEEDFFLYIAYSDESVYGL
Test: median log2 fold change of GCK-ALFA target abundance (FLAG IP / Myc IP barcode read proportion) (log2 ratio); each designed protein is fused to an ALFA-tag nanobody in HEK293 cells to bring the named protein to FLAG-tagged glucokinase (GCK); Myc marks an untargeted standard; higher = target protein stabilised (more abundant)
Conditions: target protein: 3xFLAG-MCP-GCK-ALFA reporter; HEK293 landing pad (RPLP)
In short: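 Sequencing of reverse-transcribed, amplified circular RNA barcodes from anti-FLAG and anti-Myc immunoprecipitates provided the readout for an ALFA-nanobody-fused binder library recombined into HEK293 landing-pad cells. Those cells were induced with 2 μg mL^−1 doxycycline, transfected with a plasmid expressing a FLAG-tagged target and a Myc-tagged standard, and lysed after 48 h. Target abundance is the per-binder median log2 ratio of FLAG to Myc barcode read proportions. Only barcodes at a proportion of ≥10^−7 in both replicates and binders with ≥3 barcodes per replicate were kept, with a 10^−6 pseudocount added before the two replicates were pooled.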

Row | Binder | median log2 fold change
1 | B1 | 0.0481
2 | B2 | 0.222
3 | B3 | -0.628
4 | B4 | -0.0804
5 | B5 | 0.0696
6 | B6 | 0.172
7 | B7 | -0.22
8 | B8 | -0.437
9 | B9 | -0.694
10 | B10 | 0.286
11 | B11 | 0.206
12 | B12 | -0.617
13 | B13 | -0.772
14 | B14 | 0.0485
15 | B15 | 0.197
16 | B16 | 0.0653
17 | B17 | -0.000956
18 | B18 | -0.117
19 | B19 | -0.628
20 | B20 | -0.288
